# An excerpt weighted towards active compounds, which were near 3.6% of everything screened.
# HepG2 tox = counter-screen for TGF-b inhibitors: cytotoxicity in HepG2 cells | Potency, µM (doses to about 46.1 µM), for inactives: at the top dose activity change, negative = cytotoxicity, most hits filed as cytotoxic | HepG2 CAGA-GFP viability, ATP luminescence, 18 h | 0.76% of 410,000 active
#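 HepG2 CAGA-GFP cells (1000/well, DMEM with 1% FBS) received compound, then TGF-beta at 500 pg/mL final, and were incubated 18 hours at 37 degrees C. Viability was read by CellTiter-Glo luminescence. Media-only wells were set as complete cell-killing and DMSO as no toxicity.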
# TGFb inhibitor = blocks TGF-b signaling | HepG2 CAGA-GFP TGF-b/SMAD3 reporter, GFP fluorescence, 18 h; TGF-beta stimulated, 500 pg/mL final | Potency, µM (top dose mostly 46.1 µM), inactives show at the top dose activity, negative = inhibition, most hits filed as inhibitors | 1.2% of 410,000 active | AID 588855; also: % is scaled to controls: 0 for no effect and ±100 for the full control effect; nearly all actives have a fitted effect of over 65% in size
#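 GFP signal (ex488/em500-530) from TGF-beta-stimulated HEPG2 CAGA-GFP cells, 500 pg/mL final, 18 h at 37 degrees C in DMEM plus 1% FBS, normalized to unstimulated and DMSO-stimulated controls.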
# A549 tox = A549 cytotoxicity, counter-screen for Nrf2 inhibitors; A549 ARE-Fluc cells, CellTiter-Fluor viability, 18-24 h; Potency, µM (top dose mostly 46 µM), inactives show at the top dose activity change, negative = cytotoxicity, usual class: inhibitors; 0.16% of 390,000 active; AID 504648; also: % is scaled to controls: 0 for no effect and ±100 for the full control effect
#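 Cytotoxicity counterscreen: CellTiter-Fluor fluorescence was measured in A549 ARE_Fluc cells after 18-24 h of compound exposure in a concentration series. The subsequent BugLite luminescent read reports ARE-luciferase activity.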
# Nrf2 activator = activates Nrf2 signaling. 0.31% of 410,000 active. AREc32 ARE-luciferase reporter (MCF7-derived line), luminescence, 24 h. AID 624171. Potency, µM (doses to about 46.1 µM), without a hit: at the highest dose activation, actives largely listed as activators; also: % of control where 0% means no effect; nearly all actives have a fitted effect of over 65% in size
#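 Luciferase luminescence (Steady-Glo, 30 min at room temperature) served as the read-out of ARE activation in AREc32 cells treated with compounds for 24 hr at 37 deg C.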
# Nrf2 block = Nrf2 pathway inhibition | A549 ARE-Fluc reporter, luciferase luminescence, 18-24 h | Potency, µM (highest dose often 46 µM), for inactives: at the top dose activity change, negative = inhibition, hits mostly inhibitors | 2.1% of 360,000 active | AID 504444; also: % is scaled to controls: 0 for no effect and ±100 for the full control effect; nearly all actives have a fitted effect of over 60% in size
#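 Quantitative HTS in A549 cells stably bearing an antioxidant response element-firefly luciferase construct. Inhibition of Nrf2-driven transcription was scored by luminescence after 18-24 h of compound exposure at 37 °C.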
# Active calls of the source: *; ? = inconclusive; / = no result shown; [ ] = dose if it differs, or a comment. Calls follow the shape of the dose curve; as a rule, active = well fitted curve in the direction sought with a large enough effect; inconclusive = small, poorly fitted or top-dose-only effect, or another doubt; inactive = no such curve, though single readings can be large; an effect the other way counts as inactive or inconclusive. Potency is read from the fitted curve at half-maximal effect.
SMILES,HepG2 tox,TGFb inhibitor,A549 tox,Nrf2 activator,Nrf2 block
Cc1ccc(NC(=O)Cc2coc3ccc(C(C)C)cc23)cc1Cl,-32%,11µM*,-23%,6%,?
CCS(=O)(=O)c1nc(S(=O)(=O)c2ccc(Cl)cc2)c(N2CCOCC2)s1,-7%,-1%,5%,?,-10%
CN(C)c1ccc(C=c2c3cc([N+](=O)[O-])ccc3n3c2cc(-c2ccccc2)[n+]3C)cc1,-73%,?,?,-4%,8.2µM*
CCC(C)Sc1ccc(-c2nc3cnccn3c2NC2CCCCC2)cc1 (stereo unspecified),-107%,-10%,-29%,-1%,23µM*
Cc1[nH]c(=O)[nH]c(=O)c1NC(=O)c1ccccc1[N+](=O)[O-],2%,15%,/,0%,/
O=[N+]([O-])c1ccc(/C=N/n2c(CO)nc3ccccc32)s1,-13%,?,-1%,15%,-14%
Cc1noc2ncnc(Sc3c(Cl)cccc3Cl)c12,11µM*,?,-6%,?,-22%
COc1cc(NC(=O)CN2C(=O)NC(c3ccccc3)(c3ccccc3)C2=O)c(C)cc1[N+](=O)[O-],4%,-7%,-17%,6%,29µM*
Nc1nc(=S)c2[nH]c(=S)[nH]c2[nH]1,-15%,-4%,1%,0%,2%
C=CCOc1c(Br)cc(CNc2ccc(NC(=O)C(C)C)c(OC)c2)cc1OC,-28%,-29%,-22%,0%,9.2µM*
Nc1ncnc2oc(-c3ccco3)c(-c3ccco3)c12,-37%,?,-20%,17%,15µM*
Cc1ccc(N2CC(C(=O)Nc3ccc(S(=O)(=O)N4CCCC4)cc3)CC2=O)cc1 (stereo unspecified),-16%,?,-9%,0%,?
CCN(CC)S(=O)(=O)c1cc(NC(=O)C(C)N(C)CC(=O)Nc2c(C)cccc2C)ccc1C (stereo unspecified),-9%,-16%,?,3%,16µM*
O=C(NC(=S)Nc1ccccc1N1CCCCC1)c1ccco1,-42%,11µM*,3%,10%,5%
CC[C@@]1(c2ccccc2OC)C(=O)N(C(=O)OC)N1C(=O)OC,-9%,?,-9%,6%,-24%
CCN1C(=O)S/C(=C/c2ccc(Sc3nc4ccccc4[nH]3)o2)C1=O,-45%,13µM*,-8%,8%,21µM*
COc1cccc(N2CCN(S(=O)(=O)c3ccc4c(c3)CC(C)N4C(=O)C3CC3)CC2)c1 (stereo unspecified),2%,?,-1%,0%,?
O=c1c(Cl)c(Cl)cnn1-c1ccccc1,14µM*,?,?,?,?
Cc1ccsc1CN1CCC(C(=O)NCc2ccccc2Cl)CC1,16%,-30%,-6%,0%,7%
CCNc1nc(C#N)nc(N2CCOCC2)n1,-22%,0%,-7%,/,16µM*
Cn1c(=O)c2c(nc(Sc3ncccn3)n2Cc2ccc(Cl)cc2)n(C)c1=O,-30%,-11%,5%,1%,15µM*
O=C(CSC1=NCCS1)N1CCN(c2ccc(Cl)cc2)CC1,-18%,-15%,-18%,7%,?
COc1cc(OC)c(C(=O)/C=C/c2ccccc2)c(O)c1O,-27%,-3%,-2%,?,-15%
COc1ccc(NC(=O)COC(=O)c2c3c(nc4ccccc24)CCCC3)cc1,-23%,-9%,-11%,-1%,?
Cc1ccc(Nc2nc(N)nc(CC#N)n2)cc1,-44%,13µM*,30%,22%,?
SMILES,HepG2 tox,TGFb inhibitor,A549 tox,Nrf2 activator,Nrf2 block
CSc1ccc(S(=O)(=O)N2CCC(C(=O)Nc3ccc(NC(C)=O)cc3)CC2)cc1,-2%,8%,-7%,0%,-13%
CN(CCc1ccccc1)C(=O)c1cccc(NC(=O)Cc2cccc(NC(=O)C3CCCN(C(=O)C4CCCCC4)C3)c2)c1 (stereo unspecified),-17%,?,-9%,6%,?
CC(C)(C)n1nnnc1C(c1ccc(C(F)(F)F)cc1)N(Cc1ccccc1)Cc1ccco1 (stereo unspecified),-13%,-7%,-27%,-1%,15µM*
COc1ccc2nc(NC(=O)CN3C(=O)NC4(CCCCC4)C3=O)sc2c1,4.5µM*,1%,-1%,3%,19%
Cc1cnc(NC(=O)Cc2ccccc2Cl)s1,-19%,-14%,10%,3%,?
C=CC[C@H](CC(=O)N(CCO)Cc1ccccc1)C(=O)N[C@@H](COC(=O)[C@@H](CC=C)CC(=O)OC(C)(C)C)Cc1c[nH]c2ccccc12,-21%,?,?,-5%,21µM*
CN(Cc1ccccc1)C(=O)CC(c1ccccc1)c1cc(Cl)ccc1O (stereo unspecified),-100%,16µM*,7%,4%,-7%
O=C(c1ccco1)N1CCN(C(=O)c2ccc(-c3ccccc3Cl)o2)CC1,-21%,-14%,4%,10%,9%
C[C@@H]1CC=C[C@H]2[C@H]1C(=O)N(Cc1ccccc1)[C@H]2c1ccc(C(F)(F)F)cc1,-22%,22µM*,-1%,11%,-10%
O=C(CSc1n[nH]c(=O)n1C1CC1)Nc1ccccc1,-18%,-1%,2%,-1%,-3%
CC(C)(C)NC(=O)C(c1ccc(-c2ccccc2)cc1)N(C[C@H]1CC[C@@H]([C@@H]2CC[C@H](CO)O2)O1)C(=O)c1cccc(Cl)c1 (stereo partly specified),-4%,?,?,0%,23µM*
CS(=O)(=O)c1ncc(Cl)c(C(=O)Nc2ccc3ccccc3c2)n1,5.6µM*,5µM*,?,-3%,-12%
CCOC(=O)c1c(NC(=O)COC(=O)c2ccc(Cl)nc2)sc(C(=O)N(C)C)c1C,-8%,8%,-2%,0%,16%
Cc1cccc(-c2nc(CSCC(=O)N3CCN(c4ccccn4)CC3)c(C)o2)c1,-23%,-13%,-9%,0%,21µM*
Cc1ccccc1CNC(=O)C1CCN(c2nn3cc(-c4ccc(F)cc4)nc3s2)CC1,-19%,-25%,0%,1%,?
NC(c1csc(Nc2cnccn2)n1)c1ccccc1Cl (stereo unspecified),-9%,6%,/,8%,/
COc1ccccc1N1CCN(C(=O)c2cc3c(s2)CCCCC3)CC1,-4%,?,?,2%,?
O=C(NC1(C(F)(F)F)C(=O)Nc2c1c(=O)[nH]c(=O)n2-c1ccccc1)c1ccncc1 (stereo unspecified),-13%,0%,-10%,-1%,0%
O=C(N/N=C\c1ccc(CNS(=O)(=O)c2ccc(Cl)cc2)o1)C(=O)Nc1ccc(Oc2ccccc2)cc1,-42%,?,?,-1%,16µM*

# Screening results deposited in PubChem BioAssay by National Center for Advancing Translational Sciences (NCATS).
